# Columns and labels:
# Assay in all cases: DAPPL (digital affinity profiling via proximity ligation, sequencing); 10 mM Tris-HCl pH 7.5, 50 mM NaCl, 1 mM DTT, 4% glycerol, room temperature, 30 min; GST-TFs on glutathione beads, 16-mer random dsDNA library, 0.1% formaldehyde crosslink after washing; high values mean tight binding
# FLI1 = target: T1, FLI1 (Homo sapiens, UniProt Q01543 1-452); settings: protein: recombinant; tags: N-terminal GST; dsDNA, one strand shown
# T1 sequence: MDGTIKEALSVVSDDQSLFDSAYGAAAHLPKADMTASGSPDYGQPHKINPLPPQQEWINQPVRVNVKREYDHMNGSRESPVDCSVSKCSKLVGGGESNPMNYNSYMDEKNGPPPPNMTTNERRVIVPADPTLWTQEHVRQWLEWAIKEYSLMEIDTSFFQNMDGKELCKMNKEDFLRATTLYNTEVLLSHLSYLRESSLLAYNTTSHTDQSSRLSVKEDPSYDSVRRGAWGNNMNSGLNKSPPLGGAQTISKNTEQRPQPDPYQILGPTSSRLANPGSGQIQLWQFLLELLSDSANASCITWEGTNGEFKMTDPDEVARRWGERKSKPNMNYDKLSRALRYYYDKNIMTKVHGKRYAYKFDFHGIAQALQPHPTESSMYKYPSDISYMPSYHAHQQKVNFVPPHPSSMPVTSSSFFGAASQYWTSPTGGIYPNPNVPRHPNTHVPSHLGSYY
# Procedure, shortened: (§1)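 Binding signal is each hexamer's read frequency for a factor divided by its frequency in the tag-only sample. The factors were GST-fused human transcription factors from yeast, captured on glutathione beads, DNA-barcoded and pooled with that sample. Pools were incubated with 200 nmole of a random double-stranded 16-mer DNA library in Tris/NaCl/DTT/glycerol buffer at room temperature for 30 min, then washed, crosslinked with 0.1% formaldehyde, proximity-ligated with BsaI/T4 ligase (1 h, 37 °C), PCR-amplified and sequenced on an Illumina NextSeq500.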
# ELK1 = target: T2, ELK1 (Homo sapiens, UniProt P19419 1-428); settings: protein: recombinant; tags: N-terminal GST; dsDNA, one strand shown
# T2 sequence: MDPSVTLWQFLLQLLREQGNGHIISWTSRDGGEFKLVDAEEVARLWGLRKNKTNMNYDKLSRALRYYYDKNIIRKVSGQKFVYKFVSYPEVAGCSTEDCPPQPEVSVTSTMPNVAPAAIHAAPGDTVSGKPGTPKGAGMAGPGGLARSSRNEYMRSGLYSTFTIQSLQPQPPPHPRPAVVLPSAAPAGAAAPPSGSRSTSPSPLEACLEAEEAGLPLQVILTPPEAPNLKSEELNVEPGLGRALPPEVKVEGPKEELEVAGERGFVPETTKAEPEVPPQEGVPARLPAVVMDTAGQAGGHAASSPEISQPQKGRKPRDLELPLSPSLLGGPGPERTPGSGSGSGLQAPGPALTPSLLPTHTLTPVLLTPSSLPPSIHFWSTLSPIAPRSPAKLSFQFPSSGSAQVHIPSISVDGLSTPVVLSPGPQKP
# Procedure, shortened: as §1
# GABPA = target: T3, GABPA (Homo sapiens, UniProt Q06546 1-454); settings: protein: recombinant; tags: N-terminal GST; dsDNA, one strand shown
# T3 sequence: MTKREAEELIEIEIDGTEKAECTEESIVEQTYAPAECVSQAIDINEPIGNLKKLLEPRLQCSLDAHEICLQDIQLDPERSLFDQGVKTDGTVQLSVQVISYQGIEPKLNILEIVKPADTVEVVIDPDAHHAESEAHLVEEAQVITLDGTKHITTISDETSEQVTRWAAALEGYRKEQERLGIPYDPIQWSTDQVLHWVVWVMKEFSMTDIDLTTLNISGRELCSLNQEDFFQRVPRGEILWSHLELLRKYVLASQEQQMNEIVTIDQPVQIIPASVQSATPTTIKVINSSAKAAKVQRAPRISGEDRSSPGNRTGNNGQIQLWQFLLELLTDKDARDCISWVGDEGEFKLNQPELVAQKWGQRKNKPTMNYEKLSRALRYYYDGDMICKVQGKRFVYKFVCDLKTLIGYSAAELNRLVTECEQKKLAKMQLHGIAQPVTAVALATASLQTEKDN
# Procedure, shortened: as §1
# ERG = target: T4, ERG (Homo sapiens, UniProt P11308 1-479); settings: protein: recombinant; tags: N-terminal GST; dsDNA, one strand shown
# T4 sequence: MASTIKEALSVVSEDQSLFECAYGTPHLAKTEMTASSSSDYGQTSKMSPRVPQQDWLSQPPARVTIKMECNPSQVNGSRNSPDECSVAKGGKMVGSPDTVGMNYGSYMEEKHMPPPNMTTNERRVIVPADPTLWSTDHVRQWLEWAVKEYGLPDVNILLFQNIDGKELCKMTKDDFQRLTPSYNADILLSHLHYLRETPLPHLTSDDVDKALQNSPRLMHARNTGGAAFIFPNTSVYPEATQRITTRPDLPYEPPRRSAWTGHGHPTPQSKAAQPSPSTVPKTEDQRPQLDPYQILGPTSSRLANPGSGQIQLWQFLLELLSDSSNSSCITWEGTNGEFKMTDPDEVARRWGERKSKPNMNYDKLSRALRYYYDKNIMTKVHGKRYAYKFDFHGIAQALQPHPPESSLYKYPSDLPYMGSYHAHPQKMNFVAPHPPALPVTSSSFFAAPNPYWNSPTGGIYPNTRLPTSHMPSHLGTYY
# Procedure, shortened: as §1
# ELF1 = ELF1 (Homo sapiens, UniProt P32519 1-619); settings: protein: recombinant; tags: N-terminal GST; dsDNA, one strand shown
# Procedure, shortened: as §1
# EHF = target: T5, EHF (Homo sapiens, UniProt Q9NZC4 1-300); settings: protein: recombinant; tags: N-terminal GST; dsDNA, one strand shown
# T5 sequence: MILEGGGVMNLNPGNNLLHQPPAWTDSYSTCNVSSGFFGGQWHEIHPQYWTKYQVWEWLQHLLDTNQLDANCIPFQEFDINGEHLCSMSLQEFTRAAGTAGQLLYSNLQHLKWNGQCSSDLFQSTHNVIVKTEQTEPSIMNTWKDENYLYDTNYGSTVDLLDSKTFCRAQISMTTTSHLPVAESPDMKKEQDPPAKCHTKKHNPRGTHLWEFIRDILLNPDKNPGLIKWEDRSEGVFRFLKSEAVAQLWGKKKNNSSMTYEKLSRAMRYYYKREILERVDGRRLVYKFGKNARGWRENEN
# Procedure, shortened: as §1
# SPI1 = SPI1 (Homo sapiens, UniProt P17947 1-270); settings: protein: recombinant; tags: N-terminal GST; dsDNA, one strand shown
# Procedure, shortened: as §1
# SPIB = SPIB (Homo sapiens, UniProt Q01892 1-262); settings: protein: recombinant; tags: N-terminal GST; dsDNA, one strand shown
# Procedure, shortened: as §1
# ELK3 = target: T6, ELK3 (Homo sapiens, UniProt P41970 1-407); settings: protein: recombinant; tags: N-terminal GST; dsDNA, one strand shown
# T6 sequence: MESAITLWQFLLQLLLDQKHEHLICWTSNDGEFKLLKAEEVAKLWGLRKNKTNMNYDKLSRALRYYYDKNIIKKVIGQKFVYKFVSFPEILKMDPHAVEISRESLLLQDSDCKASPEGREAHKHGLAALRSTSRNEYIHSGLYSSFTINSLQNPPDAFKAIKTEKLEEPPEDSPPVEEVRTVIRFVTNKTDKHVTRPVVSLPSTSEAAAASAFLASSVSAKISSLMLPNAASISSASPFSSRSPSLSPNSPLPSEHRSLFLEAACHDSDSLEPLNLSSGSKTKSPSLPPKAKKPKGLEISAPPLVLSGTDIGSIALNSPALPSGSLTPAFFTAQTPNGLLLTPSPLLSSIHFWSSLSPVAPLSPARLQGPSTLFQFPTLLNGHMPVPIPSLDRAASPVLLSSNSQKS
# Procedure, shortened: as §1
# FEV = target: T7, FEV (Homo sapiens, UniProt Q99581 1-238); settings: protein: recombinant; tags: N-terminal GST; dsDNA, one strand shown
# T7 sequence: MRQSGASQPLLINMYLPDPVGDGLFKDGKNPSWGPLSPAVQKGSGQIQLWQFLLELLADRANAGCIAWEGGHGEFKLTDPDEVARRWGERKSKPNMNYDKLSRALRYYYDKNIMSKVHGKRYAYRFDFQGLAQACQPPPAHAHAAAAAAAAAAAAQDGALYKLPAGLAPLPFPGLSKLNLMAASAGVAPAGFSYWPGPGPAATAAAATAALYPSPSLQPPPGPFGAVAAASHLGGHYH
# Procedure, shortened: as §1
# ETV5 = ETV5 (Homo sapiens, UniProt P41161 1-510); settings: protein: recombinant; tags: N-terminal GST; dsDNA, one strand shown
# Procedure, shortened: as §1
# HSF1 = HSF1 (Homo sapiens, UniProt Q00613 1-529); settings: protein: recombinant; tags: N-terminal GST; chain copies: 3; dsDNA, one strand shown
# Procedure, shortened: as §1
# SPIC = target: T8, SPIC (Homo sapiens, UniProt Q8N5J4 1-248); settings: protein: recombinant; tags: N-terminal GST; dsDNA, one strand shown
# T8 sequence: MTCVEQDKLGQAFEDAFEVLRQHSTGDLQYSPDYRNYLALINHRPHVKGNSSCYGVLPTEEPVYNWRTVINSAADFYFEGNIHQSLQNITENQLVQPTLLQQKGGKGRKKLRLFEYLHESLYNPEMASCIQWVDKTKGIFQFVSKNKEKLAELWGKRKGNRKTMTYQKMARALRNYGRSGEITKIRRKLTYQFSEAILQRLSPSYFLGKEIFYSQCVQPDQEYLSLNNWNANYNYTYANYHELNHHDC
# Procedure, shortened: as §1
# ELF4 = ELF4 (Homo sapiens, UniProt Q99607 1-663); settings: protein: recombinant; tags: N-terminal GST; dsDNA, one strand shown
# Procedure, shortened: as §1
# ELK4 = target: T9, ELK4 (Homo sapiens, UniProt P28324-2 1-405); settings: protein: recombinant; tags: N-terminal GST; dsDNA, one strand shown
# T9 sequence: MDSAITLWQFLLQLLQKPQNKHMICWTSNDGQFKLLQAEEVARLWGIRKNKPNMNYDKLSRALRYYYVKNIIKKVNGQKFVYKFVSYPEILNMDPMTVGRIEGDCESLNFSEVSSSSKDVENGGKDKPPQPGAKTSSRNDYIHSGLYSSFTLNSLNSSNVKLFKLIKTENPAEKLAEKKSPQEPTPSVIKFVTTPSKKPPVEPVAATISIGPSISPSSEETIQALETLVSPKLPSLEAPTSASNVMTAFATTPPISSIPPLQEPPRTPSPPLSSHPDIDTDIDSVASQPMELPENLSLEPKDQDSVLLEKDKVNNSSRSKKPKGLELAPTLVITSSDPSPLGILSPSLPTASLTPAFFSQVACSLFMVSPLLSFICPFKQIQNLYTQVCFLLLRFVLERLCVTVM
# Procedure, shortened: as §1
# ETV2 = target: T10, ETV2 (Homo sapiens, UniProt O00321 1-342); settings: protein: recombinant; tags: N-terminal GST; dsDNA, one strand shown
# T10 sequence: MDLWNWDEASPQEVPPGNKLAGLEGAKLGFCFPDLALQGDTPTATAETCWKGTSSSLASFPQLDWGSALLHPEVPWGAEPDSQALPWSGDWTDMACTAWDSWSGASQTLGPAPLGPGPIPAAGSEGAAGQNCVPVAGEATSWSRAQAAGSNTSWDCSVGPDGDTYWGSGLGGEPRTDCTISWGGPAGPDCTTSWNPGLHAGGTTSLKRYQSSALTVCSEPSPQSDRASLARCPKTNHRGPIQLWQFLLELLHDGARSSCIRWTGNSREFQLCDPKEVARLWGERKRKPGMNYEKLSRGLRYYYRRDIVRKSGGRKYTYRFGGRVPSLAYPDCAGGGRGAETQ
# Procedure, shortened: as §1
# ELF3 = target: T11, ELF3 (Homo sapiens, UniProt P78545 1-371); settings: protein: recombinant; tags: N-terminal GST; dsDNA, one strand shown
# T11 sequence: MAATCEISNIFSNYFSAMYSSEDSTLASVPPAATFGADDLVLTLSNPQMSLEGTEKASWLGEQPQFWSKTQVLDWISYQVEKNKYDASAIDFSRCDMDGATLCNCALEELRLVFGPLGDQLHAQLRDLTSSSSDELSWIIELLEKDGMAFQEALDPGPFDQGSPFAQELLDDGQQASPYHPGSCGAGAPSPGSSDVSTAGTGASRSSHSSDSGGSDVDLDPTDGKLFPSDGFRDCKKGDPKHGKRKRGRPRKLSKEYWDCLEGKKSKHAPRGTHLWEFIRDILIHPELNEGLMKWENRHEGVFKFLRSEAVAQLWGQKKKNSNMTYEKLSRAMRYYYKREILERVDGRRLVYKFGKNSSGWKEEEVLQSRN
# Procedure, shortened: as §1
# CRX = CRX (Homo sapiens, UniProt O43186 1-299); settings: protein: recombinant; tags: N-terminal GST; dsDNA, one strand shown
# Procedure, shortened: as §1
# ETV1 = ETV1 (Homo sapiens, UniProt P50549 1-477); settings: protein: recombinant; tags: N-terminal GST; dsDNA, one strand shown
# Procedure, shortened: as §1
# Sequence of CRX (O43186 whole entry): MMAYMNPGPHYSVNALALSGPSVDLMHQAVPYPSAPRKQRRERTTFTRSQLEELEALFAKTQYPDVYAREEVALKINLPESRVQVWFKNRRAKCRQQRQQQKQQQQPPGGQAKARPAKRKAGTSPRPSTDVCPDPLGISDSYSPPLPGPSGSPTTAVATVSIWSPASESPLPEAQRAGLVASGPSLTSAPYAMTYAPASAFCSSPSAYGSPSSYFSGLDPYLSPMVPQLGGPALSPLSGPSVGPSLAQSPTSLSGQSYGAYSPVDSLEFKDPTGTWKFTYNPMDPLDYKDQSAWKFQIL
# Sequence of ETV5 (P41161 whole entry): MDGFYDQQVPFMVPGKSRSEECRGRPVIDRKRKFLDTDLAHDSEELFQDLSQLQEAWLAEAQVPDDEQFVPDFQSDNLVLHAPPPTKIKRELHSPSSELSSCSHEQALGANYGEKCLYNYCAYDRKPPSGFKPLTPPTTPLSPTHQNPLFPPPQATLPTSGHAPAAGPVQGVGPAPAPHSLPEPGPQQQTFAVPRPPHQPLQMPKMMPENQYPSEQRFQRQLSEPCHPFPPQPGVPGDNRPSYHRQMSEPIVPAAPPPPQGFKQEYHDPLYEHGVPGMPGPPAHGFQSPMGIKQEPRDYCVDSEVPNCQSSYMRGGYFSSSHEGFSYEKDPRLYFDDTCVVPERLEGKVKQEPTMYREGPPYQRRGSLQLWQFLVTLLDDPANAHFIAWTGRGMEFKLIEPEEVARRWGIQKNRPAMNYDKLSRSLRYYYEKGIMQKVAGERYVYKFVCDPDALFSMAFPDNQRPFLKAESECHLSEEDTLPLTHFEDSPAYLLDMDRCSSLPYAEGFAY
# Sequence of ELF4 (Q99607 whole entry): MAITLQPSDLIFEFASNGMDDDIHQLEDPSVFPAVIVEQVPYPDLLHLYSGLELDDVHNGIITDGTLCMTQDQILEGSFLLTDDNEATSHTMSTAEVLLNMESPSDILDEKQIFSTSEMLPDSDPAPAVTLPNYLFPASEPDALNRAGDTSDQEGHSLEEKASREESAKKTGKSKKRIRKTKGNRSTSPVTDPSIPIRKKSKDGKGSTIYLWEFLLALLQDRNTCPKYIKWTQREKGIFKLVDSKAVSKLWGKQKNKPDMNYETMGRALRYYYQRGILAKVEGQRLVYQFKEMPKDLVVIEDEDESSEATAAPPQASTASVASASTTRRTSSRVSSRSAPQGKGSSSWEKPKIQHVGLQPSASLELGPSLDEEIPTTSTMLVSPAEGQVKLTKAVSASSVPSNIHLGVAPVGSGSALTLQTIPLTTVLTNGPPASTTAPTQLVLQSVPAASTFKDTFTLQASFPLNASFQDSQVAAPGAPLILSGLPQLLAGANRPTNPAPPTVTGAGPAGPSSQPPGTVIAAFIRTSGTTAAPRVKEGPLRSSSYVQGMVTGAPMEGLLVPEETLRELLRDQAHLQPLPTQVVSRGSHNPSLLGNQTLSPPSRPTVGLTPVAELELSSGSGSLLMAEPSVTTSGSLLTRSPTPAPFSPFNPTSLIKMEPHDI
# Sequence of SPIB (Q01892 whole entry): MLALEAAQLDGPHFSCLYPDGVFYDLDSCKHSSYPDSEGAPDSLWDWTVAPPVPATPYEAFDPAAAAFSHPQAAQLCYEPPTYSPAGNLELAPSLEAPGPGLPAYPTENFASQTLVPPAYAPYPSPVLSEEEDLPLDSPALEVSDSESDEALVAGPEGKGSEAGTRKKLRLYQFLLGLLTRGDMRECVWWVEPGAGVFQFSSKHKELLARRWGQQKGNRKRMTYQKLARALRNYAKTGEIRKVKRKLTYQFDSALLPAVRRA
# Sequence of ELF1 (P32519 whole entry): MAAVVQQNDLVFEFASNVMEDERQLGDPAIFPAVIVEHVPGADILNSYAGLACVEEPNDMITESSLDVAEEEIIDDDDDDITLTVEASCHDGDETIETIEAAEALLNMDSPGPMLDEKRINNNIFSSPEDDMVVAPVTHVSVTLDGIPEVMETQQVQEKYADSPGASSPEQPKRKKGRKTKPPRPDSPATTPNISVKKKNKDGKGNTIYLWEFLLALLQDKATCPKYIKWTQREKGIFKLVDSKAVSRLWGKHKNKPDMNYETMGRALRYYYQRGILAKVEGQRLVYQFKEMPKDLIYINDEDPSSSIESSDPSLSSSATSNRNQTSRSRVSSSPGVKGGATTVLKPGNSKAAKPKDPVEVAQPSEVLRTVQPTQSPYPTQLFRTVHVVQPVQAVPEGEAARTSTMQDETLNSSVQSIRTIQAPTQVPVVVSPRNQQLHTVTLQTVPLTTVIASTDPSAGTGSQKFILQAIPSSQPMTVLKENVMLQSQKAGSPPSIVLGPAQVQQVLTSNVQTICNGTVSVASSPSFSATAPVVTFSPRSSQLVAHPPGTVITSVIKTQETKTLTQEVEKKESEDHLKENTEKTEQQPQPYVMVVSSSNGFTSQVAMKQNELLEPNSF
# Sequence of HSF1 (Q00613 whole entry): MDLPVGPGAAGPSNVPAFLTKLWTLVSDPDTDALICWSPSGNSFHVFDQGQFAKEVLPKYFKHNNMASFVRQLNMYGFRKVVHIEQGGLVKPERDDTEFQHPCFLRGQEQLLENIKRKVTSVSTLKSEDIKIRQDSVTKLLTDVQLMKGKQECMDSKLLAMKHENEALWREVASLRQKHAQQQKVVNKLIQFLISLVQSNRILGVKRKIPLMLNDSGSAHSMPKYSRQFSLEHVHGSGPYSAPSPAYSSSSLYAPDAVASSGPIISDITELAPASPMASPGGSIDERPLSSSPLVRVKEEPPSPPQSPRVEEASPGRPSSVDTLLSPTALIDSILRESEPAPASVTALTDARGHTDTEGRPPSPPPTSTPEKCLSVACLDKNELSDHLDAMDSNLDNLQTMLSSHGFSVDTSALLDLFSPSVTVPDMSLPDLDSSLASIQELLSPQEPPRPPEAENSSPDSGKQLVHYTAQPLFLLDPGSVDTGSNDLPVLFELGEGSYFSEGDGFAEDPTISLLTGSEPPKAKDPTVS
# Sequence of ETV1 (P50549 whole entry): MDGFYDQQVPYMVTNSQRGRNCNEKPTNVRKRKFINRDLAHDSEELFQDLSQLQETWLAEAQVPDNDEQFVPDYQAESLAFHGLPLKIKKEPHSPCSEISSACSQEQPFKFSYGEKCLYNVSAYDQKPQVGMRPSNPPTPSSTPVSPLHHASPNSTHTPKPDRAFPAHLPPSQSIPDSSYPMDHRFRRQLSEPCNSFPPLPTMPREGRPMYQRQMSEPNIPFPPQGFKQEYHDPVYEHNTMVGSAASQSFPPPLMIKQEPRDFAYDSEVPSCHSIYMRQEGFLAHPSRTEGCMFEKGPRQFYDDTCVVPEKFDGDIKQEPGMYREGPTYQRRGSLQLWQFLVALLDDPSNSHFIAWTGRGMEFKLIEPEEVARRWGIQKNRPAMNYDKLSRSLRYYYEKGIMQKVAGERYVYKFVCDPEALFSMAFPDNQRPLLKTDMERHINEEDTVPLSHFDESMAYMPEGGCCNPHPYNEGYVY
sequence,measurement,setting,value
TAAATA,binding signal,FLI1,"1.23 fold enrichment (6-mer frequency, TF over GST control)"
same,binding signal,ELK1,"1.18 fold enrichment (6-mer frequency, TF over GST control)"
same,binding signal,GABPA,"1.21 fold enrichment (6-mer frequency, TF over GST control)"
same,binding signal,ERG,"1.2 fold enrichment (6-mer frequency, TF over GST control)"
same,binding signal,ELF1,"1.21 fold enrichment (6-mer frequency, TF over GST control)"
same,binding signal,EHF,"1.23 fold enrichment (6-mer frequency, TF over GST control)"
same,binding signal,SPI1,"1.29 fold enrichment (6-mer frequency, TF over GST control)"
same,binding signal,SPIB,"1.35 fold enrichment (6-mer frequency, TF over GST control)"
same,binding signal,ELK3,"1.33 fold enrichment (6-mer frequency, TF over GST control)"
same,binding signal,FEV,"1.19 fold enrichment (6-mer frequency, TF over GST control)"
same,binding signal,ETV5,"1.27 fold enrichment (6-mer frequency, TF over GST control)"
same,binding signal,HSF1,"1.6 fold enrichment (6-mer frequency, TF over GST control)"
same,binding signal,SPIC,"1.17 fold enrichment (6-mer frequency, TF over GST control)"
same,binding signal,ELF4,"1.26 fold enrichment (6-mer frequency, TF over GST control)"
same,binding signal,ELK4,"1.27 fold enrichment (6-mer frequency, TF over GST control)"
same,binding signal,ETV2,"1.36 fold enrichment (6-mer frequency, TF over GST control)"
same,binding signal,ELF3,"1.3 fold enrichment (6-mer frequency, TF over GST control)"
same,binding signal,CRX,"2.12 fold enrichment (6-mer frequency, TF over GST control)"
same,binding signal,ETV1,"1.24 fold enrichment (6-mer frequency, TF over GST control)"
